What follows are molecules tested against AMP-activated protein kinase, AMPK (Homo sapiens) (UniProt P54646+O43741+P54619+Q9UGJ0+Q9Y478+Q13131+Q9UGI9) (assay: AMP-dependent Kinase enzyme assay. An in vitro enzyme assay that detects ADP turnover that is directly proportional to AMPK activity. This uses naive AMPK that is activated during the assay with MK-8722). Conditions: 30 µM.
Type: functional
Parameters: scale not given: direction of the effect not stated beside the values

| SMILES | Percent Effect |
| --- | --- |
| CN(Cc1ccncc1)C(=O)Nc1cnn(CC2CCCO2)c1 (stereo not given) | -6.68% |
| Cc1cccc(-c2ccc(C(=O)NCC3CCOC3)c(=O)[nH]2)c1 (stereo not given) | -7.21% |
| COc1ccc(C2CCCN2C(=O)NCCNc2ncccn2)cc1 (stereo not given) | -8.6% |
| Cc1cc(C)c2nc(CN3CC[C@@H](O)C3)cc(O)c2c1 | 0.932% |
| CCOc1cccc(CNC(=O)NCC(O)c2cccc(F)c2)c1 (stereo not given) | -2% |
| CN(C)C1CCN(C(=O)NCc2ccc(Cn3cncn3)cc2)CC1 | -5.16% |
| Cc1nn(C)c(C)c1C1CCCN1C(=O)CCCn1cccn1 (stereo not given) | 3.67% |
| O=C(NC1CCS(=O)(=O)C1)c1sccc1-c1ccc(F)cc1 (stereo not given) | 2.1% |
| O=C(NCCn1ccnc1)c1cccc(F)c1 | -6.48% |
| CCC(=O)N1Cc2nccn2CC(CN(C)Cc2cccnc2)C1 (stereo not given) | 10.6% |
| Cc1nc(N2CCN(C(=O)c3ccc(O)cc3)CC2)c2cnn(C)c2n1 | -5.77% |
| CCOC(=O)C1CCN(C(=O)Cn2ccc3cc(Br)ccc32)CC1 | -7.58% |
| Cc1cccc(CN2C[C@@H]3CN(C(=O)c4ccsc4)C[C@@H]3C2=O)c1 | 5.77% |
| CN(C)S(=O)(=O)c1ccc(OCCNCCn2cccn2)cc1 | 2.35% |
| CN(C)S(=O)(=O)N1CCC2(CCCN(Cc3ccc(F)cc3)C2=O)C1 (stereo not given) | -3.06% |
| CCOc1nnc(CN(C)C2CCCN(c3cccnn3)C2)s1 (stereo not given) | -2.62% |
| Cc1cc(-c2nnn(CCC(N)=O)n2)ccc1F | -6.12% |
| Cn1cc(C(=O)CC2CCCN2C(=O)c2cncc3ccccc23)cn1 (stereo not given) | -4.89% |
| Cc1ccccc1CSCCn1nc2ccccn2c1=O | 7.92% |
| Cn1ccnc1-c1cccc(NC(=O)NCCCO)c1 | -4.42% |

— ChEMBL document CHEMBL3988442, “University of Dundee, Small-Polar-MMV Screening Library” (2021)
